Data from PubChem BioAssay (NCATS).
Results filed as inconclusive are left out. Entries that show only a call come without a potency. Active and inactive are the calls of the source. The call rests on the fitted dose curve; in most records, active means well fitted inhibition curve with a large enough effect; inconclusive means small, poorly fitted or top-dose-only effect; inactive means flat fitted curve, though single readings scatter.

What was measured:
Test in all cases: qHTS profiling for inhibitors of Plasmodium falciparum proliferation (AID 504749); further: nearly all actives have a fitted effect of over 60% in size
Settings in all cases: P. falciparum in erythrocytes, SYBR Green DNA, 72 h; series mostly up to 28.7 µM
[1] = test system: CP291
How it was run: (§1)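 SYBR Green fluorescence of parasite DNA, read after lysis and overnight dark incubation, measured growth over 72 h in erythrocyte culture at 0.3% parasitemia and 2.5% hematocrit. Data normalised to DMSO and 0.29 uM artemisinin, with plate-drift correction.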

[2] = test system: CP297
How it was run: as §1

[3] = test system: CP315
How it was run: as §1

[4] = test system: CP325
How it was run: as §1

[5] = test system: CP329
How it was run: as §1

[6] = test system: DFO2036
How it was run: as §1

[7] = test system: DIV14
How it was run: as §1

[8] = test system: DIV17
How it was run: as §1

[9] = test system: DIV30
How it was run: as §1

[10] = test system: Dd2
How it was run: as §1

[11] = test system: ECU
How it was run: as §1

[12] = test system: FAB9
How it was run: as §1

[13] = test system: GB4
How it was run: as §1

[14] = test system: HB3
How it was run: as §1

[15] = test system: ICS
How it was run: as §1

[16] = test system: JCK
How it was run: as §1

[17] = test system: N140
How it was run: as §1

[18] = test system: P93_24
How it was run: as §1

[19] = test system: CP305
How it was run: as §1

[20] = test system: CP335
How it was run: as §1
Potency means the concentration at half of the fitted maximal effect.

Row | Compound | Potency [1] | Potency [2] | Potency [3] | Potency [4] | Potency [5] | Potency [6] | Potency [7] | Potency [8] | Potency [9] | Potency [10] | Potency [11] | Potency [12] | Potency [13] | Potency [14] | Potency [15] | Potency [16] | Potency [17] | Potency [18] | Potency [19] | Potency [20]
1 | C=CC[C@@H]1/C=C(\C)C[C@H](C)C[C@H](OC)[C@H]2O[C@@](O)(C(=O)C(=O)N3CCCC[C@H]3C(=O)O[C@H](/C(C)=C/[C@@H]3CC[C@@H](O)[C@H](OC)C3)[C@H](C)[C@@H](O)CC1=O)[C@H](C)C[C@@H]2OC | 6.75 µM (active) | 1.9 µM (active) | 6.75 µM (active) | 4.26 µM (active) | 4.26 µM (active) | 1 µM (active) | 1.69 µM (active) | 1.69 µM (active) | 0.849 µM (active) | 0.112 µM (active) | 1.26 µM (active) | 2 µM (active) | 3.79 µM (active) | 1 µM (active) | 0.447 µM (active) | 3.98 µM (active) | 0.891 µM (active) | 2 µM (active) | – | –
2 | CN(C)CCCSc1ccccc1NC(=O)/C=C/c1ccccc1 | inactive | – | inactive | inactive | inactive | inactive | – | – | inactive | – | inactive | inactive | – | inactive | inactive | inactive | inactive | inactive | inactive | inactive
3 | Cc1ncc[nH]1 | inactive | inactive | – | inactive | inactive | inactive | inactive | inactive | inactive | inactive | inactive | inactive | inactive | inactive | inactive | inactive | inactive | inactive | inactive | inactive
4 | O=C(O)CCCC/C=C(\c1ccccc1)c1cccnc1 | inactive | – | inactive | inactive | inactive | inactive | inactive | inactive | inactive | inactive | inactive | inactive | inactive | inactive | inactive | inactive | inactive | inactive | inactive | inactive
5 | CC(O)CN(C)C (stereo not given) | inactive | inactive | inactive | inactive | – | inactive | inactive | inactive | inactive | inactive | inactive | inactive | inactive | inactive | inactive | inactive | inactive | inactive | inactive | inactive
6 | CSc1nc2cc(Oc3cccc(Cl)c3Cl)c(Cl)cc2[nH]1 | 8.49 µM (active) | 12 µM (active) | – | 13.5 µM (active) | 13.5 µM (active) | 8.91 µM (active) | 9.53 µM (active) | – | 10.7 µM (active) | 14.1 µM (active) | 6.31 µM (active) | – | 12 µM (active) | 8.91 µM (active) | – | – | 8.91 µM (active) | 10 µM (active) | 13.5 µM (active) | –
7 | O=C(CCCN1CCN2CCCC2C1)c1ccc(F)cc1 (stereo not given) | inactive | – | inactive | inactive | inactive | inactive | – | – | inactive | 12.6 µM (active) | inactive | inactive | – | inactive | inactive | inactive | 10 µM (active) | – | inactive | inactive
8 | NCCO/C=C/[C@H](N)C(=O)O | inactive | inactive | inactive | – | inactive | inactive | inactive | inactive | inactive | inactive | inactive | inactive | inactive | inactive | inactive | inactive | inactive | inactive | inactive | inactive
9 | O=C(O)/C=C/C(=O)Nc1ccc(S(=O)(=O)Nc2nccs2)cc1 | inactive | – | inactive | inactive | inactive | inactive | inactive | inactive | inactive | inactive | inactive | inactive | inactive | inactive | inactive | inactive | inactive | inactive | inactive | inactive
10 | CNC(=O)c1c(I)c(C(=O)NCC(=O)Nc2c(I)c(C(=O)O)c(I)c(C(=O)NCCO)c2I)c(I)c(N(C)C(C)=O)c1I | inactive | inactive | – | inactive | inactive | inactive | inactive | inactive | inactive | inactive | inactive | inactive | inactive | inactive | inactive | inactive | inactive | inactive | inactive | inactive
11 | NC(=O)CC[C@@H]1NC(=O)[C@H](Cc2ccccc2)NC(=O)[C@H](Cc2ccc(O)cc2)NC(=O)[C@@H](N)CSSC[C@@H](C(=O)N2CCC[C@H]2C(=O)N[C@@H](CCCN=C(N)N)C(=O)NCC(N)=O)NC(=O)[C@H](CC(N)=O)NC1=O | inactive | inactive | inactive | inactive | inactive | – | inactive | – | inactive | inactive | – | inactive | – | – | 8.91 µM (active) | inactive | – | – | inactive | –
12 | CN(C)C(=O)CCSC(SCCC(=O)O)c1cccc(/C=C/c2ccc3ccc(Cl)cc3n2)c1 (stereo not given) | inactive | – | inactive | inactive | inactive | – | – | – | – | – | – | inactive | – | – | 11.2 µM (active) | inactive | – | – | inactive | –
13 | C=C1C(CCl)(CCl)C2(Cl)C(Cl)C(Cl)C1(Cl)C2(Cl)Cl (stereo not given) | 4.26 µM (active) | 3.79 µM (active) | – | 3.79 µM (active) | 6.75 µM (active) | 2 µM (active) | 1.69 µM (active) | 1.9 µM (active) | 1.69 µM (active) | 2.24 µM (active) | 2 µM (active) | 3.55 µM (active) | 2.13 µM (active) | 2.51 µM (active) | 0.355 µM (active) | 10 µM (active) | 2 µM (active) | 2 µM (active) | 3.79 µM (active) | 3.01 µM (active)
14 | CN(C)C=Nc1c(I)cc(I)c(CCC(=O)O)c1I | inactive | – | inactive | inactive | inactive | inactive | inactive | inactive | inactive | inactive | inactive | inactive | inactive | inactive | inactive | inactive | inactive | inactive | inactive | inactive
15 | Cc1cccc(C)c1NC(=O)C1CCCCN1C (stereo not given) | inactive | – | inactive | inactive | inactive | inactive | inactive | inactive | inactive | inactive | inactive | inactive | – | inactive | inactive | inactive | inactive | inactive | inactive | inactive
16 | CC1CCC(NC(=O)N(CCCl)N=O)CC1 (stereo not given) | inactive | inactive | inactive | inactive | inactive | inactive | – | inactive | inactive | – | inactive | inactive | – | inactive | inactive | inactive | inactive | inactive | inactive | –
17 | O=C1CCC(=O)N1CO | inactive | – | inactive | inactive | inactive | inactive | inactive | inactive | inactive | inactive | inactive | inactive | inactive | inactive | inactive | inactive | inactive | inactive | inactive | inactive
18 | CC/C=C\C/C=C\C/C=C\CCCCCCCC(=O)O | inactive | inactive | inactive | inactive | inactive | inactive | – | inactive | inactive | inactive | inactive | inactive | inactive | inactive | – | inactive | inactive | inactive | inactive | –
19 | CO/N=C(/C(=O)N[C@@H]1C(=O)N2C(C(=O)O)=C(COC(N)=O)CS[C@H]12)c1ccco1 | inactive | – | inactive | inactive | inactive | inactive | inactive | – | inactive | inactive | inactive | inactive | – | – | 8.91 µM (active) | inactive | inactive | – | inactive | inactive
20 | CC(C)CCCC(C)NC(C)C (stereo not given) | inactive | – | inactive | inactive | inactive | inactive | inactive | inactive | inactive | inactive | inactive | inactive | inactive | inactive | inactive | inactive | inactive | inactive | inactive | inactive
21 | O=P(O)(O)OC[C@H]1O[C@](O)(COP(=O)(O)O)[C@@H](O)[C@@H]1O | inactive | – | inactive | inactive | inactive | inactive | inactive | inactive | inactive | inactive | inactive | inactive | inactive | inactive | inactive | inactive | inactive | inactive | inactive | inactive
22 | CCN(CC)CCCC(C)Nc1cc(/C=C/c2ccccc2Cl)nc2cc(Cl)ccc12 (stereo not given) | 2.13 µM (active) | 7.57 µM (active) | – | 0.849 µM (active) | 6.75 µM (active) | 1 µM (active) | 4.26 µM (active) | 4.26 µM (active) | 1.69 µM (active) | 2.24 µM (active) | 2.51 µM (active) | – | 4.78 µM (active) | 2 µM (active) | 0.398 µM (active) | 11.2 µM (active) | 3.16 µM (active) | 2 µM (active) | – | 2.69 µM (active)
23 | O=C(OC1C[C@@H]2CC3C[C@H](C1)N2CC3=O)c1c[nH]c2ccccc12 (stereo not given in full) | inactive | inactive | inactive | inactive | inactive | inactive | 7.57 µM (active) | 7.57 µM (active) | – | inactive | – | inactive | – | inactive | 10 µM (active) | inactive | inactive | inactive | – | –
24 | CCOC(=O)Cc1ccc(-c2ccccc2)cc1 | inactive | – | inactive | inactive | inactive | – | inactive | inactive | – | inactive | inactive | inactive | inactive | inactive | inactive | inactive | 0.224 µM (active) | inactive | inactive | –
